In all, about 5,500 compounds went through this assay and about 2,000 (36%) were called active. About 18% were inconclusive and are not listed. No stated cut-off is given here; in the data, active means normalized growth mostly below about 0.91 (no sharp cut-off); inconclusive means no clear call, values can overlap the other calls; inactive means mostly above about 0.92. This is one part of the list.
Experiment: chemical genetic growth profiling, strain panel (AID 1159580);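 further: tested at 20 µM; growth read once vehicle control cultures reached saturation at 30 °C; 1 = growth at the plate median or of vehicle wells; lower values mean less growth of the strain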
Conditions: growth OD
[1] = S. cerevisiae deletion strains, locus YHR030C, strain SLT2, active compounds read low
[2] = S. cerevisiae deletion strains, locus YJL095W, strain BCK1, active compounds read low

Measured: normalized growth

CC(c1cc2ccccc2s1)N(O)C(N)=O (centres undefined)
inactive: [1] 1.01 | S. cerevisiae deletion strains, locus YHR079C, strain IRE1, active compounds read low 0.964 | [2] 0.981 | S. cerevisiae deletion strains, locus YJR066W, strain TOR1, active compounds read low 0.941 | S. cerevisiae deletion strains, locus YLR113W, strain HOG1, active compounds read low 0.944 | S. cerevisiae deletion strains, locus YNL183C, strain NPR1, active compounds read low 0.892 | S. cerevisiae deletion strains, locus YOR231W, strain MKK1, active compounds read low 0.967 | S. cerevisiae deletion strains, locus YPL256C, strain CLN2, active compounds read low 0.976

COC(=O)C[C@H]1C(C)(C)[C@H](O)[C@@H]2CC3=C4CC(O)O[C@@H](c5ccoc5)[C@]4(C)CCC3[C@@]1(C)C2=O (some centres undefined)
inactive: S. cerevisiae deletion strains, locus YBR021W, strain FUR4, active compounds read low 1.01 | S. cerevisiae deletion strains, locus YBR229C, strain ROT2, active compounds read low 0.948 | S. cerevisiae deletion strains, locus YCL029C, strain bik1, active compounds read low 0.969 | S. cerevisiae deletion strains, locus YDL035C, strain GPR1, active compounds read low 0.974 | S. cerevisiae deletion strains, locus YDL074C, strain BRE1, active compounds read low 0.966 | S. cerevisiae deletion strains, locus YDL101C, strain DUN1, active compounds read low 0.99 | S. cerevisiae deletion strains, locus YDL185W, strain tfp1, active compounds read low 0.971 | S. cerevisiae deletion strains, locus YDL192W, strain arf1, active compounds read low 0.978 | S. cerevisiae deletion strains, locus YDR101C, strain arx1, active compounds read low 0.983 | S. cerevisiae deletion strains, locus YDR162C, strain NBP2, active compounds read low 0.984 | S. cerevisiae deletion strains, locus YDR318W, strain mcm21, active compounds read low 0.992 | S. cerevisiae deletion strains, locus YDR388W, active compounds read low 0.979 | S. cerevisiae deletion strains, locus YDR502C, strain sam2, active compounds read low 1.02 | S. cerevisiae deletion strains, locus YEL061C, strain CIN8, active compounds read low 0.974 | S. cerevisiae deletion strains, locus YER110C, active compounds read low 0.985 | S. cerevisiae deletion strains, locus YER155C, strain BEM2, active compounds read low 1 | S. cerevisiae deletion strains, locus YER167W, strain BCK2, active compounds read low 0.969 | S. cerevisiae deletion strains, locus YGL078C, strain dbp3, active compounds read low 1.03 | S. cerevisiae deletion strains, locus YGL086W, strain mad1, active compounds read low 1 | S. cerevisiae deletion strains, locus YGL248W, strain PDE1, active compounds read low 0.991 | S. cerevisiae deletion strains, locus YGR078C, strain PAC10, active compounds read low 1.02 | S. cerevisiae deletion strains, locus YGR135W, strain pre9, active compounds read low 1.07 | S. cerevisiae deletion strains, locus YGR229C, strain SMI1, active compounds read low 1.02 | S. cerevisiae deletion strains, locus YGR252W, strain gcn5, active compounds read low 1.03 | [1] 0.996 | S. cerevisiae deletion strains, locus YHR079C, strain IRE1 (second series), active compounds read low 0.993 | S. cerevisiae deletion strains, locus YHR094C, strain hxt1, active compounds read low 0.984 | S. cerevisiae deletion strains, locus YHR129C, strain ARP1, active compounds read low 0.99 | S. cerevisiae deletion strains, locus YHR200W, strain rpn10, active compounds read low 0.999 | S. cerevisiae deletion strains, locus YIL066C, strain RNR3, active compounds read low 0.948 | S. cerevisiae deletion strains, locus YIL073C, strain SPO22, active compounds read low 0.964 | S. cerevisiae deletion strains, locus YIL125W, strain kgd1, active compounds read low 0.986 | S. cerevisiae deletion strains, locus YIR030C, strain dcg1, active compounds read low 0.99 | [2] 0.993 | S. cerevisiae deletion strains, locus YJL134W, strain LCB3, active compounds read low 0.971 | S. cerevisiae deletion strains, locus YJL168C, strain set2, active compounds read low 0.991 | S. cerevisiae deletion strains, locus YJL187C, strain SWE1 (second series), active compounds read low 1 | S. cerevisiae deletion strains, locus YJR043C, strain POL32, active compounds read low 0.975 | S. cerevisiae deletion strains, locus YKL009W, strain mrt4, active compounds read low 0.953 | S. cerevisiae deletion strains, locus YKL068W, active compounds read low 0.985 | S. cerevisiae deletion strains, locus YKL085W, strain MDH1 (second series), active compounds read low 0.988 | S. cerevisiae deletion strains, locus YKL085W, strain MDH1, active compounds read low 0.988 | S. cerevisiae deletion strains, locus YKL190W, strain CNB1, active compounds read low 0.98 | S. cerevisiae deletion strains, locus YKR001C, strain vps1, active compounds read low 0.978 | S. cerevisiae deletion strains, locus YLR039C, strain RIC1, active compounds read low 0.964 | S. cerevisiae deletion strains, locus YLR058C, strain SHM2, active compounds read low 0.975 | S. cerevisiae deletion strains, locus YLR102C, strain apc9, active compounds read low 0.991 | S. cerevisiae deletion strains, locus YLR262C, strain YPT6, active compounds read low 0.99 | S. cerevisiae deletion strains, locus YLR268W, strain sec22, active compounds read low 0.953 | S. cerevisiae deletion strains, locus YLR330W, strain CHS5, active compounds read low 0.986 | S. cerevisiae deletion strains, locus YLR371W, strain rom2, active compounds read low 0.986 | S. cerevisiae deletion strains, locus YLR418C, strain cdc73, active compounds read low 0.975 | S. cerevisiae deletion strains, locus YML016C, strain PPZ1, active compounds read low 0.977 | S. cerevisiae deletion strains, locus YML032C, strain rad52, active compounds read low 0.976 | S. cerevisiae deletion strains, locus YML124C, strain tub3, active compounds read low 0.992 | S. cerevisiae deletion strains, locus YMR078C, strain ctf18, active compounds read low 0.989 | S. cerevisiae deletion strains, locus YMR223W, strain ubp8, active compounds read low 1 | S. cerevisiae deletion strains, locus YMR307W, strain GAS1, active compounds read low 0.951 | S. cerevisiae deletion strains, locus YNL067W, strain RPL9B, active compounds read low 1.03 | S. cerevisiae deletion strains, locus YNL153C, strain GIM3, active compounds read low 1.01 | S. cerevisiae deletion strains, locus YNL233W, strain BNI4, active compounds read low 1.03 | S. cerevisiae deletion strains, locus YNL250W, strain rad50, active compounds read low 0.998 | S. cerevisiae deletion strains, locus YNL271C, strain bni1, active compounds read low 0.989 | S. cerevisiae deletion strains, locus YNL298W, strain CLA4, active compounds read low 0.984 | S. cerevisiae deletion strains, locus YNL307C, strain MCK1, active compounds read low 0.994 | S. cerevisiae deletion strains, locus YNR052C, strain pop2, active compounds read low 1.04 | S. cerevisiae deletion strains, locus YOL012C, strain htz1 0.912 | S. cerevisiae deletion strains, locus YOL147C, strain pex11, active compounds read low 0.989 | S. cerevisiae deletion strains, locus YOR061W, strain CKA2, active compounds read low 0.944 | S. cerevisiae deletion strains, locus YOR069W, strain VPS5, active compounds read low 0.986 | S. cerevisiae deletion strains, locus YOR136W, strain idh2, active compounds read low 0.994 | S. cerevisiae deletion strains, locus YOR144C, strain elg1, active compounds read low 0.991 | S. cerevisiae deletion strains, locus YOR184W, strain ser1, active compounds read low 0.954 | S. cerevisiae deletion strains, locus YOR316C, strain cot1, active compounds read low 0.992 | S. cerevisiae deletion strains, locus YPL241C, strain CIN2, active compounds read low 0.988 | S. cerevisiae deletion strains, locus YPR119W, strain clb2, active compounds read low 1.01 | S. cerevisiae deletion strains, locus YPR141C, strain kar3, active compounds read low 0.989 | S. cerevisiae deletion strains, locus YPR163C, strain tif3, active compounds read low 0.987 | S. cerevisiae deletion strains, locus YPR167C, strain met16, active compounds read low 0.996 | S. cerevisiae deletion strains, strain wtn01, active compounds read low 0.98 | S. cerevisiae strains, strain wild type, active compounds read low 0.979

Source: PubChem BioAssay AID1159580 (chemical genetic matrix, 2015)
